Screening data from PubChem BioAssay.
Pf growth 48h – P. falciparum growth inhibition at 48 hours (one generation). 310,000 tested, 5.9% active. Potency, µM (highest dose often 28.7 µM), for inactives: top-dose activity change, negative = inhibition, actives largely listed as inhibitors. P. falciparum luciferase growth in erythrocytes, 48 h; active means well fitted inhibition curve with a large enough effect; inconclusive means small, poorly fitted or top-dose-only effect, or another doubt; inactive means no such curve, though single readings can be large or run the other way; further: potency means the concentration at half of the fitted maximal effect; on the % scale 0 is the no-effect control and ±100 the full control effect
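Compounds are pin-transferred into medium, infected erythrocytes (2% hematocrit, 0.1% parasitemia final) are added, and plates sit one parasite generation at 37 C in 5% CO2. Detection reagent is then added and luminescence measured.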
NS1 function inh – blocks influenza NS1 protein function. Potency, µM (titrated, usually from 46.1 µM), for inactives: at the top dose activity, positive = more growth. 270,000 tested, 0.4% active; further: potency means the concentration at half of the fitted maximal effect; actives are rising curves; nearly all actives have a fitted effect of over 50% in size
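In this qHTS, NS1 from influenza A is expressed in budding yeast, where it slows growth. Cells are switched from glucose to 2% galactose medium (pH 6.0, -URA), treated with compound, and growth recovery is read at OD600.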
CHX counter – counter-screen for Shiga toxin inhibitors: cycloheximide protein synthesis inhibition; cell reporter, cycloheximide protein synthesis inhibition counterscreen; max response, %; 300,000 tested, 12% active; AID 2314; in the data active means max response mostly above about 13%, no sharp cut-off; inactive means mostly below about 14%; further: read at 38.3 µM for the half of the compounds with a filed dose; 0% is about no effect
SARS PLP yeast – SARS-CoV PLP inhibition in yeast | S. cerevisiae expressing SARS-CoV PLpro, growth rescue | Potency, µM (highest dose often 32.9 µM), inactives show top-dose activity, positive = growth rescue, most hits filed as activators | 330,000 tested, 0.19% active; further: potency means the concentration at half of the fitted maximal effect; 0% is about no effect; nearly all actives have a fitted effect of over 55% in size
Pf growth 96h – P. falciparum growth inhibition at 96 hours | P. falciparum luciferase reporter growth, 96 h | Potency, µM (titrated, usually from 28.7 µM), without a hit: at the top dose activity change, negative = inhibition, hits mostly inhibitors | 320,000 tested, 6.9% active | AID 504834; active means well fitted inhibition curve with a large enough effect; inconclusive means small, poorly fitted or top-dose-only effect, or another doubt; inactive means no such curve, though single readings can be large or run the other way; further: potency means the concentration at half of the fitted maximal effect; on the % scale 0 is the no-effect control and ±100 the full control effect
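Infected RBCs, 2% Hct / 0.05% parasitemia final; luciferase-reporter P. falciparum; cpd 96 h, 37 C, 5% CO2; luciferase detection reagent; luminescence.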
Shiga inhibitor – blocks Shiga toxin action in Vero cells; Vero cells, Shiga toxin protein synthesis inhibition reporter; inhibition, % at 38.7 µM; 290,000 tested, 9.2% active; in the data active means inhibition mostly above about 28%, no sharp cut-off; inactive means mostly below about 43%; further: 0% is about no effect
The depositor's hits bear a star; ? = inconclusive; . = no result given; [ ] = another dose, or the depositor's remark. An excerpt weighted towards active compounds, which were near 21% of everything screened. Unless noted, the call rests on the fitted dose curve.

SMILES	Pf growth 48h	NS1 function inh	CHX counter	SARS PLP yeast	Pf growth 96h	Shiga inhibitor
COc1ccc(N(C(=O)c2cccnc2)S(=O)(=O)c2cccs2)cc1	-8%	-1%	1	-1%	4%	-9
Cc1ccc(Oc2nc(CN3CCOCC3)nc3sc4c(c23)CCC(C)C4)cc1C (stereo not drawn)	12µM*	-3%	-3	-89%	?	-11
N#Cc1c(N(CCO)CCO)nc(N)c2c(N)nc3c(c12)CC(=O)N3CC1CCCO1 (stereo not drawn)	2%	1%	-1	-3%	31%	5
Cc1ccc(S(=O)(=O)N2CCCCC2)cc1NC(=O)COC(=O)c1ccc(=O)[nH]c1	-22%	.	.	-5%	?	.
CCc1ccc(N(C(=O)c2csnn2)C(C(=O)NC(C)(C)C)c2ccccn2)cc1 (stereo not drawn)	25%	4%	29*	-2%	?	76*
CCCN(CC1CC1)C(=S)NC(=O)c1cc(Br)ccc1Cl	13µM*	.	.	5%	?	.
COc1ccccc1NC(=O)C1=C(C)NC(SCC(=O)c2ccccc2)=C(C#N)C1c1ccco1 (stereo not drawn)	9.3µM*	-4%	10	-4%	.	36
Cc1cc(C(=O)COC(=O)CC2Sc3ccccc3NC2=O)c(C)n1-c1ccccc1 (stereo not drawn)	5%	17%	66*	?	?	50*
CCCCN(C)C(=O)c1nc2ccccn2c1CNC1CCC1	-6%	0%	-2	-1%	?	-27
CCOC(=O)CN(C(=O)CSc1nnc2c(n1)[nH]c1ccccc12)c1ccccc1	7.4µM*	-7%	8	1%	?	28
CCCc1cc(=O)oc2cc(C)cc(OC(C)C(=O)NCc3ccccn3)c12 (stereo not drawn)	2.6µM*	-18%	-3	4%	2.3µM*	-4
CN(C)S(=O)(=O)n1cc(/C=C(\NC(=O)c2ccccc2Cl)C(=O)N2CCOCC2)c2ccccc21	14%	9%	2	2%	14%	-1
O=C(Oc1oc(-c2ccco2)nc1C=Nc1ccccc1)c1ccoc1	42%	-55%	17*	2%	.	21
COc1cc(C(=O)N2CCCN(c3nc4cc(C)ccc4cc3C#N)CC2)cc(OC)c1OC	8.3µM*	-6%	10	4%	.	-8
COCCn1c(C)cc(/C=N/NC(=O)c2cc3ccccc3cc2O)c1C	3.7µM*	.	.	-7%	9.3µM*	.
O=C(NCc1ccc(F)cc1)c1nc(-c2cccs2)no1	16%	.	1	-3%	46%[5.75 µM]	26
O=C(CN1C(=O)CSc2ncccc21)Nc1ccccc1F	10%	5%	11	-7%	7%	-1
O=C(Nc1ccc(F)cc1F)NC1CCCc2ccccc21 (stereo not drawn)	12%	0%	-3	-2%	8%	-5
COC(=O)c1nn(-c2nc(-c3ccc(OC)c(OC)c3)cc(C(F)(F)F)n2)cc1[N+](=O)[O-]	-17%	.	-7	-1%	17µM*	-15
COc1ccc(C2=NOC(C(=O)NCc3ccccc3)C2)cc1 (stereo not drawn)	?	8%	5	-7%	7.4µM*	34*
CSc1ccccc1NC(=O)Nc1cccc(Cl)c1	-17%	-15%	41*	-8%	.	84*
O=C(NCCCN1CCOCC1)C(=O)NCc1ccco1	22%	5%	-3	0%	51%	-3
COc1ccc(S(=O)(=O)N2CCc3ccccc32)cc1C(=O)Nc1ccc(NC(C)=O)cc1	.	.	.	-1%	.	.
Cc1ccc(C(=O)c2c(NC(=O)CSc3nnc(N)s3)sc3c2CCCC3)cc1	12µM*	52%	5	-18%	5.2µM*	4
O=C(Nc1nc(-c2ccccc2)cs1)c1ccccc1F	52%	4%	41*	-9%	13µM*	62*
SMILES	Pf growth 48h	NS1 function inh	CHX counter	SARS PLP yeast	Pf growth 96h	Shiga inhibitor
Cc1ccc(CN2CC(C(=O)N3CC(C)CC(C)C3)CC2=O)cc1 (stereo not drawn)	?	.	.	-3%	17%	.
COc1cc(/C=C2\C=CC(=O)O2)cc(OC)c1	.	-2%	18*	-3%	2%	19
CN(C)S(=O)(=O)c1ccc(NC(=O)c2ccc3ncsc3c2)cc1	?	-5%	22	-1%	?	62*
CCOC(=O)c1[nH]c2ccc(OC)cc2c1NC(=S)N1CCN(c2ccc(F)cc2)CC1	-19%	-4%	-2	10%	?	-7
O=c1c2cnn(-c3ccccc3)c2nc(-c2ccco2)n1-c1ccccc1	10µM*	0%	-1	-1%	10µM*	12
O=C(NCCOc1ccccc1Cl)c1ccc2c(c1)S(=O)(=O)c1cc(Cl)ccc1C2=O	.	.	.	-4%	.	.
O=C(C[n+]1ccccc1)Nc1nc2ccccc2s1	18%	-1%	21*	3%	-11%	29
Cc1ccc2ccc3c(c2n1)NS(=O)(=O)c1ccc(C(F)(F)F)cc1-3	.	.	-4	.	.	-4
c1ccc(SCc2nc(-c3cccnc3)no2)cc1	-50%	-8%	36*	-9%	25%	108*
Cc1ccccc1NS(=O)(=O)c1ccc(C(=O)N(C)CC(=O)Nc2ccccc2Br)cc1	.	.	.	1%	.	.
Cc1cc(N2CCN(C(=O)c3ccco3)CC2)n2ncc(-c3ccccc3)c2n1	?	-189%	31*	-14%	-14%	64*
Cc1ccc(CN2C(=O)CCC2C(=O)NCCN2CCN(c3cccc(Cl)c3)CC2)cc1 (stereo not drawn)	?	-13%	1	1%	?	-5
COc1ccc2nc(NC(=O)CSc3ccccc3)sc2c1	.	11%	57*	10%	5%	138*
CCOC(=O)C1(CCOc2ccccc2)CCN(Cc2cccc(-n3cccn3)c2)CC1	?	-2%	-5	0%	10µM*	1
Cc1nn(Cc2ccccc2)c(C)c1C(=O)N1CCN(S(=O)(=O)/C=C/c2ccccc2)CC1	12µM*	.	.	0%	4.1µM*	.
COc1cccc(C2C(C(=O)OCc3ccccc3)=C(C)Nc3ncnn32)c1OC (stereo not drawn)	.	0%	-5	9%	-5%	-8
COc1ccccc1N1C(=O)C(Cl)=C(N2CCCC2)C1=O	23%	9%	-1	-4%	9.3µM*	.
Cc1c(Cl)cccc1NC(=O)Cn1nc(C)n2cccc2c1=O	0%	-2%	8	-1%	-11%	3
O=C(Nc1ccc2c(c1)N(Cc1ccccc1)C(=O)c1ccccc1S2)NC1CC1	6.6µM*	17%	-1	-15%	12µM*	5
C=CCC(=O)N1CCCC(C(=O)c2ccc(Cl)cc2)C1 (stereo not drawn)	-5%	17%	-3	4%	?	4
COc1ccc(/C=N/NC(=O)c2ccco2)cc1Cn1nc(C)cc1C	13%	3%	34*	5%	-13%	67*
COc1ccc(/C=N/N=C(/N)N[N+](=O)[O-])c(OC)c1	80%	-8%	29*	-3%	83%	29*
O=C(c1cccs1)N1CCN(S(=O)(=O)c2cccc(Cl)c2Cl)CC1	?	.	.	0%	-10%	.
COc1ccc(-n2ccnc(SCC(=O)NCc3ccccc3Cl)c2=O)cc1	-7%	-3%	7	1%	20%	1
